Each structure is given as a SMILES string.

Format in all cases: functional
The test system of experiment [1] is Plasmodium falciparum. The experiment in a line: GSK_TCMDC: Inhibition of Plasmodium falciparum 3D7 in whole red blood cells, using parasite LDH activity as an index of growth. Test compounds present at 2uM.
For experiment [2], the system named is Plasmodium falciparum. The experiment in a line: GSK_TCMDC: Inhibition of Plasmodium falciparum Dd2 in whole red blood cells, using parasite LDH activity as an index of growth. Test compounds present at 2uM.
The test system of experiment [3] is HepG2. Description: GSK_TCMDC: Percent inhibition of human HepG2 cell line. Test compounds present at 10uM.

In the case of `CC(C)(CNCc1ccc(Cl)cc1)c1nc(-c2ccc(Cl)c(O)c2)c(-c2ccncc2)[nH]1.Cl`, the Inhibition – broadly, how much of the control response was suppressed – was determined as 100% in experiment [1], 98% in experiment [2] and 86% in experiment [3].

As to `Cc1cc(-c2cc(-c3ccc(OCCN(C)C)cc3)[nH]c2-c2ccc3c(c2)CCC3=NO)ccn1`, the Inhibition in experiment [1] was 100%; in experiment [2], 92%; in experiment [3], 0%.

For the compound `O=C(O)C(F)(F)F.c1ccc(CCNCc2ccc(-c3ccc(CNCc4ccc5c(c4)OCO5)cc3)nc2)cc1`, the Inhibition in experiment [1] stood at 94%; in experiment [2] it was 67%; in experiment [3], 24%.

With `O=C(NCCCN1CCCCC1)c1ccc(Nc2nccc(Nc3ccc(Oc4ccccc4)cc3)n2)cc1`, the results for the Inhibition in experiment [1], in experiment [2] and in experiment [3] were 100%, 61% and 30%, respectively.

Turning to `COc1cc(OC)cc(-c2nn(-c3ccc([N+](=O)[O-])cc3C#N)c(=S)n2Cc2ccco2)c1`, the values for the Inhibition in experiment [1], in experiment [2] and in experiment [3] were 100%, 100% and 11%, respectively.

Take `O=C(Nc1cccc(F)c1)c1ccc(C(=O)NC2CCN(CC3CCCCC3)C2)cc1.O=C(O)C(F)(F)F` (stereo not given): the Inhibition turned out to be 96% in experiment [1], 15% in experiment [2] and 16% in experiment [3].

Turning to `COc1ccc2nccc(N3CCC(CCNCc4cc5c(cn4)OCCO5)CC3)c2n1.Cl`, the values for the Inhibition in experiment [1], in experiment [2] and in experiment [3] were 100%, 100% and 18%, respectively.

Take `CS(=O)(=O)Cc1ccc(Nc2nccc(N3CCCc4cc(NC(=O)Nc5cccc(C(F)(F)F)c5)ccc43)n2)cc1`: the Inhibition is 100% in experiment [1], 99% in experiment [2] and 46% in experiment [3].

Consider `CC(=O)Nc1ccc(OCCN(Cc2ccccc2C(F)(F)F)c2ccc(C#N)c(C(F)(F)F)c2)cc1`, for which the Inhibition was 100% in experiment [1], 81% in experiment [2] and 8% in experiment [3].

On to `Nc1ncc(-c2ccc(F)cc2)cc1-c1nc2ccc(Cl)cc2[nH]1`, for which the Inhibition in experiment [1] worked out at 99%; in experiment [2], 44%; in experiment [3], 45%.

These data come from ChEMBL document CHEMBL1157539, “Thousands of chemical starting points for antimalarial lead identification” (Nature, 2010).
